Results from PubChem BioAssay AID1486 (The Scripps Research Institute Molecular Screening Center, 2009).
In all, about 220,000 compounds went through this assay and about 2,400 (1.1%) were called active. Only a selection was taken, and actives are over-represented in it overall. Unmarked numbers belong to inactive results.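 How the source made its calls: active means inhibition above a per-campaign cutoff, the mean inhibition of all tested compounds plus 3 SD (cut at about 27% in these data); inactive means the rest.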

assay: parental Ba/F3 cell viability inhibition, counter-screen for JAK2V617F inhibitor project, murine pro-B, CellTiter-Glo luminescence (AID 1486); settings: CellTiter-Glo ATP luminescence, at 5.6 µM, active compounds read high;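 further: 0% = DMSO wells and 100% = JAK Inhibitor I control wells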

SMILES	inhibition
CN(C)CC1Oc2ccccc2OC1(O)c1ccccc1 (stereo not given)	8.72%
COc1cc(OC)cc(C2(C#N)CCN(C)CC2)c1	-2.96%
CCOc1cccc(=NC2CCCCC2)c2c(C)[nH]c(C)c12	50.8% (active)
CCC(C)n1c(O)c(/C=N/Nc2nc3c(c(=O)n(C)c(=O)n3C)n2C)c(=O)[nH]c1=S (stereo not given)	-0.78%
CCOP(=O)(OCC)C(NC(=O)NC)C(N)=O (stereo not given)	4.51%
O=c1c2ccccc2nc(/C=C/c2ccco2)n1-c1ccccc1O	-6.32%
CC1(C)Cc2c(C#N)c(N3CCNCC3)nc(-c3ccco3)c2CS1	1.77%
CCOc1ccc(-c2cc(C)[n+](CCN(CC)CC)c(-c3ccc(OCC)cc3)c2)cc1	81.7% (active)
CCCCCCCCCCCCn1ccc(=N)cc1	102% (active)
CC1=CC(=Cc2sc3ccccc3[n+]2C)C=C(C)O1	106% (active)
O=c1[nH]c(=O)n(CCc2ccc(F)cc2)c(O)c1/C=N/N1CCCCC1	-4.39%
COc1ccc(-n2c(O)c(C(C)=Nc3ccc4c(c3)CCC4)c(=O)[nH]c2=O)cc1	2.36%
CC/C(=N\NC(=O)c1ccccc1O)c1c(O)n(Cc2ccccc2)c(=O)[nH]c1=O	-2.72%
Cc1ccc(CN2CCCC(C(=O)c3ccc4c(c3)OCO4)C2)cc1C (stereo not given)	2.33%
CC(C)c1ccc(-n2c(O)c(/C=N/N3CCOCC3)c(=O)[nH]c2=S)cc1	2.53%
COCc1cc(OC(=O)N(C)C)nc(-c2ccc(C)c(Cl)c2)n1	3.28%
CC1=C(C(=O)Nc2ccccc2)S(=O)(=O)CCO1	0.55%
O=C1CC(=O)N(Cc2ccccc2)C(=O)N1CCCCCCN1C(=O)CC(=O)N(Cc2ccccc2)C1=O	-0.44%
CNC(=O)O/N=C(\N)Cc1csc2ccc(Cl)cc12	3.22%
COc1ccc(-n2c(-c3ccccc3)nc3ccccc3c2=O)cc1	1.83%
